Assay [1] is described as follows: antimalarial activity against Dd2 strain (AID 2302;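 active = growth inhibition above 50% at the single 2 µM test dose, taken to imply half-maximal potency below 2 µM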;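 note: 0% = DMSO untreated growth and 100% = chloroquine plus artemisinin killed control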). Conditions: P. falciparum Dd2 in RBCs, LDH growth readout, 72 h; at 2 µM; hits give high values.
The nature of assay [2]: human hepatoma cell viability loss – ATP luminescence, cytotoxicity control for P. falciparum antimalarial project, primary screen (AID 2303;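 active = inhibition above 50%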;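 note: 0% = DMSO wells and 100% = digitonin-killed cells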). Conditions: HepG2 viability, 24-48 h, at 10 µM, hits give high values.
Assay [3] addresses L-lactate dehydrogenase (Plasmodium falciparum (isolate CDC / Honduras)) (UniProt Q27743). The assay can be described thus: PfLDH activity inhibition – cell lysate, 3D7 strain, counter-screen for P. falciparum growth inhibition project (AID 2304).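 Note: 0% = vehicle and 100% = reference inhibitor.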 The following applies: P. falciparum 3D7 crude extract, LDH APAD/NBT absorbance; at 2 µM; hits give high values. Background: Counterscreens check selectivity or assay interference.

Assay [4] in a line: inhibition of 3D7 malaria parasite growth – strain 3D7 (AID 2306).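 Note: 0% = DMSO wells and 100% = chloroquine plus artemisinin control wells.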 The following applies: P. falciparum 3D7 erythrocytic growth, LDH absorbance, 72 h; at 2 µM; hits give high values.
For assay [5], the target named is Calcium-dependent protein kinase 1 (Plasmodium falciparum (isolate 3D7)) (UniProt P62344). Briefly: PfCDPK1 kinase inhibitors, biochemical, TCAMS library (AID 1159585; cut-off not given, nearly all actives have IC50 up to about 0.98 µM;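 note: inhibitors leave more ATP so luminescence rises with inhibition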). Conditions: recombinant PfCDPK1, Kinase-Glo ATP depletion luminescence. In general terms: In Kinase-Glo more light means more ATP remaining.
Sequence of Calcium-dependent protein kinase 1 (Plasmodium falciparum (isolate 3D7)) (P62344 whole entry, looked up): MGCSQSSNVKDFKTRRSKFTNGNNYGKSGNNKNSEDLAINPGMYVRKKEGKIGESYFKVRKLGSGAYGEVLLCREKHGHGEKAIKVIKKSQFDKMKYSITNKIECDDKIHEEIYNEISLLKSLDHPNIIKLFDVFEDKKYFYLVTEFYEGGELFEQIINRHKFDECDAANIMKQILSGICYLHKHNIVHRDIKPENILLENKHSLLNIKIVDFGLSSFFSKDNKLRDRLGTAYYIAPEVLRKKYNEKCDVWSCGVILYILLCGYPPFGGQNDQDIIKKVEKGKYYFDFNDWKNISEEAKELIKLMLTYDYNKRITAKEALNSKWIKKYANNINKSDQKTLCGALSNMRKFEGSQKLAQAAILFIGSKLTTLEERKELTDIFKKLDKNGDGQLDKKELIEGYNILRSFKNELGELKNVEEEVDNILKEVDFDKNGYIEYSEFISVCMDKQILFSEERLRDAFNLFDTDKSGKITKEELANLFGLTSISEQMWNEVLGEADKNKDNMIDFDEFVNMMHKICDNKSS
Assay [6] has as its target Plasmodium falciparum protein kinase 6 (PK6, PF3D7_1337100) (UniProt Q8IDW1). Briefly: PfPK6 kinase inhibitors, biochemical, TCAMS library (AID 1159586). Conditions: recombinant PfPK6, Kinase-Glo ATP depletion luminescence.
The target in assay [7] is Protein kinase 7 (PK7), Plasmodium falciparum 3D7 (PF3D7_0213400) (UniProt Q7YTF7). The assay can be described thus: inhibition of Plasmodium PK7 catalytic activity – biochemical, TCAMS antimalarial set, Kinase-Glo luminescence (AID 1159587). The following applies: recombinant PfPK7, Kinase-Glo ATP depletion luminescence.
Sequence of Protein kinase 7 (PK7), Plasmodium falciparum 3D7 (PF3D7_0213400) (Q7YTF7 1-343): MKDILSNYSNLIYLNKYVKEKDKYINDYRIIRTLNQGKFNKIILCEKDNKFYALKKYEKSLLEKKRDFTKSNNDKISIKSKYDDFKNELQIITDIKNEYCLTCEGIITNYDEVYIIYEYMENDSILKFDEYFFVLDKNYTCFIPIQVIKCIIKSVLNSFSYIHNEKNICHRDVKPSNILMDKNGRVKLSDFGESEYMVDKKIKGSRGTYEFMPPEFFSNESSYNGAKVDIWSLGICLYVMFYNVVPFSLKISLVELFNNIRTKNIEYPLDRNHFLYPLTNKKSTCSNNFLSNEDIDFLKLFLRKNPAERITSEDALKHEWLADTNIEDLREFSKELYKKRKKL
The target of assay [8] is Calcium-dependent protein kinase 4 (Plasmodium falciparum (isolate 3D7)) (UniProt Q8IBS5). The assay can be described thus: PfCDPK4 kinase inhibitors, biochemical, TCAMS library (AID 1159588; cut-off not given, nearly all actives have IC50 up to about 0.91 µM). The following applies: recombinant PfCDPK4, Kinase-Glo ATP depletion luminescence.
Sequence of Calcium-dependent protein kinase 4 (Plasmodium falciparum (isolate 3D7)) (Q8IBS5 whole entry, looked up): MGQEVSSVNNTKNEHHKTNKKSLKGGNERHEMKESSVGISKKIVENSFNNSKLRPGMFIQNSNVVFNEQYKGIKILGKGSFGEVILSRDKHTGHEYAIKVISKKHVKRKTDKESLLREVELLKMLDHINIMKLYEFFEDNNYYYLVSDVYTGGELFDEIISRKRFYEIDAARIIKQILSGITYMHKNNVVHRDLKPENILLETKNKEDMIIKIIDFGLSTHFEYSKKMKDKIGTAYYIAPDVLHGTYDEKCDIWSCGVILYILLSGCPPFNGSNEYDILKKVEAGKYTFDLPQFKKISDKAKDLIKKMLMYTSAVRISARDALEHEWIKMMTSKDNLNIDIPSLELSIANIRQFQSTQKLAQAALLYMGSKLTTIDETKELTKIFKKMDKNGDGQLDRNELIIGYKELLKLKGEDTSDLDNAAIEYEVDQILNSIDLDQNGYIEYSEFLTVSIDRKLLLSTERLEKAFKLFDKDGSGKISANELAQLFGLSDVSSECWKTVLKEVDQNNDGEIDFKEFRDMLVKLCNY

Molecules are shown by their SMILES. Unmarked numbers belong to inactive results. For some of these results: Results with a measured potency or affinity are listed apart. Active and inactive are the calls of the source. Unless noted, the rule behind the calls is not given here.

Sequence of L-lactate dehydrogenase (Plasmodium falciparum (isolate CDC / Honduras)) (Q27743 whole entry, looked up): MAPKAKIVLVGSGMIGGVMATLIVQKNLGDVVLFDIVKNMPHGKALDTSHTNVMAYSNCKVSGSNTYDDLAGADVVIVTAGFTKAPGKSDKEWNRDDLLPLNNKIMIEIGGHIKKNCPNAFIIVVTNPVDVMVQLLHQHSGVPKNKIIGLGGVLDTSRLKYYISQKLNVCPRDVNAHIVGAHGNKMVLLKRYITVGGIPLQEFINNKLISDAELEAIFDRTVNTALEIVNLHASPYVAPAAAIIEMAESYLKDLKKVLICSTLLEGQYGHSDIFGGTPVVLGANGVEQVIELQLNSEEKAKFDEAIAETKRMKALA
Sequence of Plasmodium falciparum protein kinase 6 (PK6, PF3D7_1337100) (Q8IDW1 1-305): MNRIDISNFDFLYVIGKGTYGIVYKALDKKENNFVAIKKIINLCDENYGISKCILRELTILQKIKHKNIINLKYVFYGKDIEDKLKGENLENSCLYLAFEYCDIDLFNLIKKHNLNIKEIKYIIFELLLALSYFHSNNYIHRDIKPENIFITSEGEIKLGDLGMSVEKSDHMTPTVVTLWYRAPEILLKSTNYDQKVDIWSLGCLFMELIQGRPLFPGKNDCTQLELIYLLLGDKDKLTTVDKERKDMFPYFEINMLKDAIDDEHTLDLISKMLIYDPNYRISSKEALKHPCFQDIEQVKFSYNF

Usually inhibition stands for the drop in the measured response relative to a control, in per cent. For `O=C(Nc1cccc(-c2ccc(CN3CCCC3)cc2)c1)c1ccc(F)cc1`, the growth inhibition was 9% in assay [1] and 92% (active) in assay [4]. Moreover, the inhibition in assay [2] is 23%; in assay [3], 4%. For the same compound, the result in assay [5], in assay [6], in assay [7] and in assay [8] was inactive.
Regarding `CC(C)C[C@H](NC(=O)c1ccc(OCCN2CCOCC2)cc1)C(=O)N[C@H](/C=N/N1CC(=O)NC1=O)CCc1ccccc1`, the growth inhibition in assay [1] is 67% (active); in assay [4] it was 88% (active). Further, the inhibition in assay [2] is 10%; in assay [3] it was 0%. The outcome in assay [5], in assay [6], in assay [7] and in assay [8] was inactive.
`CN1CCCC(CN2CCN(Cc3cccc(-c4cccc(-c5nc6ccccc6[nH]5)c4)c3)CC2)C1` (stereo not given): the growth inhibition in assay [1] was 99% (active); in assay [4] it was 100% (active). In addition, the inhibition in assay [2] was 45%; in assay [3], -8%. The result in assay [5], in assay [6], in assay [7] and in assay [8] was inactive.
As for `COc1cccc(C(=O)Nc2ccc(Nc3nc(C)cc(N(C)C)n3)cc2)c1OC`, the results for the growth inhibition in assay [1] and in assay [4] were 9% and 90% (active), respectively. Further, the inhibition in assay [2] is -10%; in assay [3], -3%. The result in assay [5], in assay [6], in assay [7] and in assay [8] was inactive.
Regarding `COc1ccc(-c2ccc(NC(=O)c3cccc(C#N)c3)cc2)cc1CN1CCNCC1`, the growth inhibition in assay [1] is 47%; in assay [4] it was 101% (active). Further, the results for the inhibition in assay [2] and in assay [3] were 30% and 8%, respectively. Moreover, the result in assay [5], in assay [6], in assay [7] and in assay [8] was inactive.
As for `O=C(Nc1ccccc1)Nc1cccc(-c2ccc(-c3nc4ccc(C(F)(F)F)cc4[nH]3)cc2)c1`, the growth inhibition in assay [1] is 37%; in assay [4] it was 101% (active). The inhibition in assay [2] was 48%; in assay [3], -3%. For the same compound, the outcome in assay [5], in assay [6], in assay [7] and in assay [8] was inactive.
On to `CCc1c(C(=O)NC2CCC(N3CCC(c4ccccc4C)CC3)CC2)[nH]c2ccc(Br)cc12` (stereo not given), for which the growth inhibition in assay [1] is 99% (active); in assay [4], 101% (active). For the same compound, the inhibition in assay [2] was 81% (active); in assay [3], -5%. Further, the result in assay [5], in assay [6], in assay [7] and in assay [8] was inactive.
As to `COc1ccc(N2CCN(CCCCNC(=O)c3ccc(NC(=O)c4ccc(Cl)cc4)cc3)CC2)c(C)c1`, the values for the growth inhibition in assay [1] and in assay [4] were 51% (active) and 100% (active), respectively. For the same compound, the inhibition in assay [2] is 42%; in assay [3], 0%. Besides, the result in assay [5], in assay [6], in assay [7] and in assay [8] was inactive.
With `CC(C)c1cc2c(cc1O)C(Cc1ccccc1Cl)N(C)CC2` (stereo not given), the growth inhibition was 33% in assay [1] and 97% (active) in assay [4]. The results for the inhibition in assay [2] and in assay [3] were -7% and -4%, respectively. Besides, the outcome in assay [5], in assay [6], in assay [7] and in assay [8] was inactive.
On to `Cc1ccc(NCC(=O)Nc2ccc(F)c(Cl)c2)cc1S(=O)(=O)N1CCOCC1`, for which the growth inhibition in assay [1] was 97% (active); in assay [4] it was 98% (active). For the same compound, the inhibition in assay [2] was 2%; in assay [3] it was 0%. The outcome in assay [5], in assay [6], in assay [7] and in assay [8] was inactive.
Consider `O=C(/C=C/c1ccc(CNCCN2CCOCC2)cc1)NCCc1ccccc1`, for which the growth inhibition was 3% in assay [1] and 94% (active) in assay [4]. For the same compound, the inhibition in assay [2] is 9%; in assay [3] it was -2%. Also, the outcome in assay [5], in assay [6], in assay [7] and in assay [8] was inactive.
Regarding `CN(C)c1c(CNCCCCCCNCc2ccc3ccccc3c2N(C)C)ccc2ccccc12`, the growth inhibition in assay [1] is 51% (active); in assay [4], 100% (active). The inhibition was 100% (active) in assay [2] and -2% in assay [3]. The outcome in assay [5], in assay [6], in assay [7] and in assay [8] was inactive.
Turning to `COc1ccc(C2N=C(N)N=C(N)N2OCc2ccccc2)cc1OC` (stereo not given), the growth inhibition is 2% in assay [1] and 95% (active) in assay [4]. Moreover, the inhibition in assay [2] was 1%; in assay [3], 0%. For the same compound, the outcome in assay [5], in assay [6], in assay [7] and in assay [8] was inactive.
`CC(C)(C)c1ccc(CN2CCCCC(NC(=O)c3cc(-c4cccc(F)c4)cs3)C2)cc1` (stereo not given): the growth inhibition is 84% (active) in assay [1] and 98% (active) in assay [4]. Besides, the values for the inhibition in assay [2] and in assay [3] were 8% and -3%, respectively. Moreover, the result in assay [5], in assay [6], in assay [7] and in assay [8] was inactive.
For the compound `FC(F)(F)c1cccc(NC(=S)NN=Cc2ccccn2)c1`, the results for the growth inhibition in assay [1] and in assay [4] were 99% (active) and 100% (active), respectively. Moreover, the inhibition was 29% in assay [2] and -7% in assay [3]. For the same compound, the result in assay [5], in assay [6], in assay [7] and in assay [8] was inactive.
For `Cc1cc(NC2CCCC2)nc(Nc2ccccc2F)n1`, the growth inhibition in assay [1] was 53% (active); in assay [4], 97% (active). The inhibition in assay [2] is 24%; in assay [3], -2%. The result in assay [5], in assay [6], in assay [7] and in assay [8] was inactive.
Consider `COc1cccc(NC(=O)Cn2c(C)c(C(=O)C(F)(F)F)c3ccccc32)c1`, for which the growth inhibition in assay [1] is 94% (active); in assay [4], 97% (active). For the same compound, the inhibition was 2% in assay [2] and -5% in assay [3]. Moreover, the outcome in assay [5], in assay [6], in assay [7] and in assay [8] was inactive.
As for `COc1ccc2nccc([C@@H](O)CN3CCC(NCc4cc5oc(=O)[nH]c5cc4Cl)CC3)c2c1`, the figures for the growth inhibition in assay [1] and in assay [4] were 91% (active) and 101% (active), respectively. For the same compound, the inhibition is 1% in assay [2] and -2% in assay [3]. Besides, the outcome in assay [5], in assay [6], in assay [7] and in assay [8] was inactive.
With `CNCCNCc1ccc(-c2ccc(-c3nc4ccc(C(F)(F)F)cc4[nH]3)cc2)cc1`, the values for the growth inhibition in assay [1] and in assay [4] were 92% (active) and 99% (active), respectively. Besides, the inhibition in assay [2] is 28%; in assay [3], 1%. For the same compound, the outcome in assay [5], in assay [6], in assay [7] and in assay [8] was inactive.
With `NC1=NC(c2ccccc2)(c2ccccc2)C(=O)N1Cc1ccccc1Br`, the growth inhibition in assay [1] is 38%; in assay [4] it was 93% (active). In addition, the values for the inhibition in assay [2] and in assay [3] were 36% and 4%, respectively. The result in assay [5], in assay [6], in assay [7] and in assay [8] was inactive.

For the origin of these results see PubChem BioAssay.
